Eight compounds from PubChem BioAssay can be followed below.

The source made the active and inactive calls.

For one test, the target named is Albumin (Bos taurus) (UniProt P02769). In words: bovine serum albumin binders on microarray, profiling panel, artefact control for SMM control protein annotation, biochemical, small-molecule microarray, Alexa647 label, 635/667 nm fluorescence (AID 1118).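 Further: score merges 667 nm emission intensity and signal-to-noise per printed compound spot.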 The conditions noted are these: BSA-A647 binding, fluorescence 635 nm, higher = more signal.
Chain of Albumin (Bos taurus) (P02769 whole entry, looked up): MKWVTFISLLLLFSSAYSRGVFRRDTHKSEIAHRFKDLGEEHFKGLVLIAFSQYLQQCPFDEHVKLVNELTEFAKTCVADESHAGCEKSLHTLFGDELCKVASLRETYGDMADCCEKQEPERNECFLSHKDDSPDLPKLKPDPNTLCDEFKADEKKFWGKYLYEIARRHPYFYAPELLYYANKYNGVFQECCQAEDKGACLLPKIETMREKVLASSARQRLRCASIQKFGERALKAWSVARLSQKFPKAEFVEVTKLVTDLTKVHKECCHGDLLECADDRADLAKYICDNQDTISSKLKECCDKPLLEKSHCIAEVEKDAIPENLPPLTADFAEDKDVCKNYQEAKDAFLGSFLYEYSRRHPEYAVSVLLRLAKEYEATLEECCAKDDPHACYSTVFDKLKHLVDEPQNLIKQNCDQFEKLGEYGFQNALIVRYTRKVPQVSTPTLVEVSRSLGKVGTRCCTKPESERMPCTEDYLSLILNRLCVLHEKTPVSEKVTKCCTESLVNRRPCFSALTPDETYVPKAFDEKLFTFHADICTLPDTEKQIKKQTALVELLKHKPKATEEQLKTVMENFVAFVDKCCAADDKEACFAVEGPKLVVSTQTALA
A short description of test [1]: small-molecule microarray binders of probe aXIP, primary screen, biochemical, NeuroSMM set, 635/667 nm fluorescence (AID 1119).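 Further: probe is the protein aXip251-270 applied at 1 µg/mL to compound-printed slides; binding of probe to printed compounds measured as 667 nm fluorescence plus signal to noise.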 The following applies: higher = more signal, called active from +8 up or from −8 down.
Test [2] is described as follows: small-molecule binders of probe aNOTCH3, primary screen, biochemical, small-molecule microarray, 635/667 nm fluorescence (AID 1120).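 Further: probe is a biotin-tagged antibody raised against NOTCH3 rather than NOTCH3 protein; score merges spot fluorescence near 667 nm with spot signal to noise.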 The conditions noted are these: higher = more signal.
The nature of test [3]: small-molecule binders of probe aNOTCH2, primary screen, biochemical, small-molecule microarray, 635/667 nm fluorescence (AID 1121).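 Further: score merges feature fluorescence read at 667 nm with its signal to noise.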 The conditions noted are these: higher = more signal.
Test [4] concerns the target Carbonic anhydrase 2 (Homo sapiens) (UniProt P00918). In words: CAII small-molecule binders, profiling panel, biochemical, small-molecule microarray, Alexa647-labelled CAII (AID 1122). The conditions noted are these: CAII-A647 binding fluorescence, higher = more signal.
Test [5] is described as follows: COS7 lysate on small-molecule microarray, probe aHis, 635 nm (AID 1123).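 Further: z-score combines 667nm fluorescence intensity with signal-to-noise per printed compound spot.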 The conditions noted are these: COS7 cell lysate, fluorescence, higher = more signal.
The nature of test [6]: compound binding in COS7 lysate, probe aLAP1, primary screen, cell lysate, small-molecule microarray (AID 1124).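 Further: lysate comes from COS7 cells expressing LAP1 and is applied at 0.3 µg/mL; score merges spot fluorescence near 667 nm with signal-to-noise over triplicate slides.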 The following applies: probe aLAP1, fluorescence, higher = more signal.
A further test relates to Sam68 (KHDRBS1). The test can be described thus: Sam68 small-molecule binders, primary screen, biochemical, small-molecule microarray, 635 nm fluorescence (AID 1125).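 Further: score merges 667 nm channel intensity with signal to noise over triplicate slides.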 The following applies: small-molecule microarray binding, higher = more signal.
Test [7] deals with Chordin-like protein 2 (CHRDL2). The test can be described thus: CHRDL2 small-molecule binders, primary screen, biochemical, small-molecule microarray, 635 nm fluorescence (AID 1126).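 Further: printed compound slides probed with Chrdl2 protein at 4 µg/mL for 1 h at 4 C; score merges 667 nm emission intensity with signal to noise over three replicate slides.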 The conditions noted are these: small-molecule microarray binding, fluorescence 635 nm; higher = more signal.
Test [8] addresses Concanavalin-A (Canavalia ensiformis) (UniProt P02866). In words: ConA small-molecule binders, primary screen, artefact control for SMM control protein annotation, biochemical, small-molecule microarray, Alexa647 label, 635 nm (AID 1127).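 Further: z combines 667 nm emission intensity with signal-to-noise across three replicate slides.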 The conditions noted are these: ConA-A647 binding fluorescence, higher = more signal.
A short description of test [9]: anti-His antibody binders, primary screen, artefact control for SMM control protein annotation, biochemical, small-molecule microarray, 635 nm fluorescence (AID 1128).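 Further: score merges feature fluorescence with signal-to-noise for each printed compound spot.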 The conditions noted are these: anti-His Alexa647 antibody binding, higher = more signal.
For test [10], the system named is Human papillomavirus type 1a E7 protein (residues 1-88). The test can be described thus: HPV1a E7 small-molecule binders, primary screen, biochemical, small-molecule microarray, residues 1-88, 635 nm (AID 1129). The conditions noted are these: small-molecule microarray binding, fluorescence 635 nm; higher = more signal.
Test [11] deals with Focal adhesion kinase 1 (Homo sapiens) (UniProt Q05397). The test can be described thus: small-molecule microarray binders of FAK, primary screen, biochemical, 635/667 nm fluorescence, BSA, DTT (AID 1130).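 Further: composite of spot emission at 667 nm and signal to noise over triplicate slides.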 The following applies: PTK2 binding, 635 nm fluorescence, higher = more signal.
Chain of Focal adhesion kinase 1 (Homo sapiens) (Q05397 whole entry, looked up): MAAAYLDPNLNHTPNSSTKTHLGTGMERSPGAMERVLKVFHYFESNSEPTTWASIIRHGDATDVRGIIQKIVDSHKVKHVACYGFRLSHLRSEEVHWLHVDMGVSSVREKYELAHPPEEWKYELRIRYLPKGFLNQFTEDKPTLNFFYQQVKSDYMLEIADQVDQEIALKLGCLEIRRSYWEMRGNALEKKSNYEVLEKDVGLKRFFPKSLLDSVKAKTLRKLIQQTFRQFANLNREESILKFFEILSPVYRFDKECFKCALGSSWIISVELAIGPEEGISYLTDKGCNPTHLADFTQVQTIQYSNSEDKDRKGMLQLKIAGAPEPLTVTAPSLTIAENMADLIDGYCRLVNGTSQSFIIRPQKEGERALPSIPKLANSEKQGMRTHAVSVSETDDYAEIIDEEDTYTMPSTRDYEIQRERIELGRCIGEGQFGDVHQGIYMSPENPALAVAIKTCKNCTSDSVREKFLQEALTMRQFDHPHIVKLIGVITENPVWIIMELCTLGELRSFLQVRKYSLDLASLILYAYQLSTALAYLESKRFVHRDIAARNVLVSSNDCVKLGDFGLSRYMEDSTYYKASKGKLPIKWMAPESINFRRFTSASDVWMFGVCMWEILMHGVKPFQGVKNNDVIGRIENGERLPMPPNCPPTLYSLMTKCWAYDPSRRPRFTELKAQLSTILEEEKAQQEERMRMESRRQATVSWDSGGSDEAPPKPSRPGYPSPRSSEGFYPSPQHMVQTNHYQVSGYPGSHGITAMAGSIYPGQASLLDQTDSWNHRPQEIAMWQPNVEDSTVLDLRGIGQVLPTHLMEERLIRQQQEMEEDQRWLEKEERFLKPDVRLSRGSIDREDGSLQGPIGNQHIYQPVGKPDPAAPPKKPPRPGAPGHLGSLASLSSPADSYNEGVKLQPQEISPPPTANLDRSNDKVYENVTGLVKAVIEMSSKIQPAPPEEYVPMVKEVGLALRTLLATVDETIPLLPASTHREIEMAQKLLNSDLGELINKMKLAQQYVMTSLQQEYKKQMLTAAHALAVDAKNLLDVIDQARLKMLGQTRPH
The subject of test [12] is Fibrinogen (Alexa647-labelled). In words: fibrinogen binders on compound microarrays, profiling panel, artefact control for SMM control-protein annotation, biochemical, small-molecule microarray, 635/667 nm fluorescence (AID 1131).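 Further: z-score merges 667 nm fluorescence with per-spot signal-to-noise over triplicate slides.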 The conditions noted are these: fibrinogen-A647 binding fluorescence, higher = more signal.
The target of test [13] is Follistatin (Homo sapiens) (UniProt P19883). The test can be described thus: follistatin binders on small-molecule microarrays, primary screen, biochemical, small-molecule microarray, 635/667 nm fluorescence (AID 1132). The conditions noted are these: FST binding, 635 nm fluorescence, higher = more signal.
Chain of Follistatin (Homo sapiens) (P19883 whole entry, looked up): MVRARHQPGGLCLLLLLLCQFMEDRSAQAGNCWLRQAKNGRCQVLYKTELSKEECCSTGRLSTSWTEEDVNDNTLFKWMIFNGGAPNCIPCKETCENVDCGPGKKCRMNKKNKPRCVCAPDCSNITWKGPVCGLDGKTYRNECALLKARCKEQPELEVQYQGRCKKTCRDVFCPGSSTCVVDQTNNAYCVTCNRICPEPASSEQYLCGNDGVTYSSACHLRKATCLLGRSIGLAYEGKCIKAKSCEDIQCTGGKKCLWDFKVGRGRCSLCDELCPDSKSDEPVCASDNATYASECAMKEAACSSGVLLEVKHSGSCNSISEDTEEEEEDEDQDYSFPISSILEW
In test [14] the target is Fibroblast growth factor 2 (Homo sapiens) (UniProt P09038). The test can be described thus: FGF2 binders on small-molecule microarrays, primary screen, biochemical, small-molecule microarray, 635/667 nm fluorescence (AID 1133). The conditions noted are these: small-molecule microarray binding, FGF2, fluorescence 635/667; higher = more signal.
Chain of Fibroblast growth factor 2 (Homo sapiens) (P09038 whole entry, looked up): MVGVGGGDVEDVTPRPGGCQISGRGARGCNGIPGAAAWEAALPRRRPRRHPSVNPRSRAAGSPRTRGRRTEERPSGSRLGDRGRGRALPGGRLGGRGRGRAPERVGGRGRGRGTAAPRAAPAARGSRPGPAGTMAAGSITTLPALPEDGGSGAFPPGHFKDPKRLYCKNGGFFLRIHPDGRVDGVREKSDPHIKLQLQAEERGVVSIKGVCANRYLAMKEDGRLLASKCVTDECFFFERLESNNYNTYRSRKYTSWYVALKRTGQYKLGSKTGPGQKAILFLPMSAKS
A short description of test [15]: mitochondrial membrane potential change in A549 cells, profiling panel, cell-based, JC-1 fluorescence, basal, 24 h, 100 nL (AID 1138).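 Further: A549 lung adenocarcinoma cells under basal conditions with no added stimulus; test concentration not given here.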 The conditions noted are these: higher = more signal.
The subject of another test is Lefty1. The test can be described thus: Lefty1 binders on small-molecule microarrays, primary screen, biochemical, small-molecule microarray, 635/667 nm fluorescence (AID 1139). The conditions noted are these: small-molecule microarray binding, fluorescence 635/667; higher = more signal.
Test [16] relates to wheat germ agglutinin (Triticum aestivum), Alexa647-labelled. The test can be described thus: wheat germ agglutinin binders on compound microarrays, profiling panel, artefact control for SMM control-protein annotation, biochemical, small-molecule microarray, 635/667 nm fluorescence (AID 1140).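 Further: score merges 667 nm feature emission with signal to noise over triplicate slides.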 The following applies: WGA-A647 binding, 635 nm fluorescence, higher = more signal.
Test [17] addresses Luciferin 4-monooxygenase (Photinus pyralis) (UniProt P08659). The test can be described thus: firefly luciferase enzyme inhibitors, primary screen, biochemical, luminescence, purified enzyme, 2006 set (AID 1141).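 Further: cell-free assay with purified firefly luciferase at 100 ng per well in PBS; test concentration not given here.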 The following applies: SteadyGlo luminescence, 30 min, higher = more signal, called active from +8 up or from −8 down.

Chain of Luciferin 4-monooxygenase (Photinus pyralis) (P08659 whole entry, looked up): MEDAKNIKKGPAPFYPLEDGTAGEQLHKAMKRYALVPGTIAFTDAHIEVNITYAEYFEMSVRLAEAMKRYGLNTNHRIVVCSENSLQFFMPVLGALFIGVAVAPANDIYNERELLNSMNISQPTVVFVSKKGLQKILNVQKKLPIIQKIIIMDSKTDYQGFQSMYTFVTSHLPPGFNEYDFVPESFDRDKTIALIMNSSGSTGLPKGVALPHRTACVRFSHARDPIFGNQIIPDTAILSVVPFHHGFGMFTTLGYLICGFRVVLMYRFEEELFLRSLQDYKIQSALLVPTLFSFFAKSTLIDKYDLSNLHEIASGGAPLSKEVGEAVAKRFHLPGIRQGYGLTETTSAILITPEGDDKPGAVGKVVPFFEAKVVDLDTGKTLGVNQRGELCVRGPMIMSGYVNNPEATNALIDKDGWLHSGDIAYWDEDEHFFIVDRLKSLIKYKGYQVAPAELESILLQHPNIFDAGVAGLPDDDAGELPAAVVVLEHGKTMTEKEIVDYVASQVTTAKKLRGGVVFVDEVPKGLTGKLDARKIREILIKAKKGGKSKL
Chain of Concanavalin-A (Canavalia ensiformis) (P02866 whole entry, looked up): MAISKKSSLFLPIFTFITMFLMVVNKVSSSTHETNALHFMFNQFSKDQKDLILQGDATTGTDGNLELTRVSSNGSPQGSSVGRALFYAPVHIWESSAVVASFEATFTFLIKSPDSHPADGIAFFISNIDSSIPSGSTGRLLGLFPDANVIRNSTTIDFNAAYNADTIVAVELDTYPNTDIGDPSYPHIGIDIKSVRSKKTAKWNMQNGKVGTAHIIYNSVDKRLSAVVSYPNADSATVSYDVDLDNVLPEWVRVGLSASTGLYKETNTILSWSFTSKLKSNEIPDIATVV

Take `NC(=O)N1C(=O)C2C(C1=O)C1C=C(CCCO)C2C(c2cccs2)N1Cc1cccc(OC(F)(F)F)c1` (stereo not given): the composite z-score with Albumin (Bos taurus) was 0.729; in [2], -0.023; in test [3], -0.0534; in test [4], 0.583; in [5] it was 0.789; in [6], -0.0259. For the same compound, the composite z-score was 1.07 in the test with Sam68 (KHDRBS1); -0.0665 in test [7]; 0.434 in test [8]; 2.83 in test [9]; 0.416 in test [10]; 0.192 in test [11]. The composite z-score is 0.692 in test [12]; 0.82 in test [13]; -0.0701 in [14]; 0.672 in the test with Lefty1; 0.438 in [16]. Moreover, the composite Z-score in [1] is -0.182 (inactive). For the same compound, the figures for the z-score in test [15] and in [17] were 0.928 and -0.929 (inactive), respectively.
Consider `CN(C)CCCNC(=O)[C@@]1(c2ccc([N+](=O)[O-])cc2)CC(=O)N(CC23CC4CC(CC(C4)C2)C3)[C@@H]1c1ccc(CO)cc1I`, for which the composite z-score is 0.685 in the test with Albumin (Bos taurus); 0.095 in test [2]; -0.0877 in test [3]; 0.511 in test [4]; 2.86 in [5]; 0.457 in [6]. Also, the composite z-score is 1.28 with Sam68 (KHDRBS1); 0.731 in test [7]; 1.14 in test [8]; 1.46 in [9]; 1.21 in test [10]; -0.0381 in test [11]. Further, the composite z-score worked out at 0.846 in test [12]; 1.35 in [13]; 1.34 in [14]; 1.5 in the test with Lefty1; 0.674 in test [16]. Besides, the composite Z-score in test [1] is -0.729 (inactive). The z-score is -2.32 in [15] and -1.46 (inactive) in test [17].
As for `COc1cc(OC)c(C(O)C2C=CC3C(=O)N(c4ccccc4)C(=O)C3N2Nc2ccccc2)cc1Br` (stereo not given), the composite z-score in the test with Albumin (Bos taurus) was 0.911; in [2], 0.245; in [3] it was -0.117; in test [4], 0.457; in test [5], 1.33; in test [6], 0.468. Moreover, the composite z-score in the test on Sam68 (KHDRBS1) is 1.19; in test [7], -1.07; in test [8] it was 1.1; in test [9], 1.95; in [10] it was 1.18; in test [11], 0.531. The composite z-score in test [12] is 0.454; in [13] it was 0.461; in test [14] it was -0.179; with Lefty1 it was 0.387; in test [16], 0.126. In addition, the composite Z-score in test [1] was -0.565 (inactive). Moreover, the z-score in test [15] was -0.267; in test [17], -0.229 (inactive).
For the compound `CCOC(=O)C1=CC[C@@H](c2ccccc2C(F)(F)F)N(S(=O)(=O)c2ccc(C)cc2)[C@H]1c1ccc(C#N)cc1`, the composite z-score was 0.733 with Albumin (Bos taurus); 0.223 in [2]; -0.0211 in [3]; 0.675 in [4]; 0.791 in test [5]; 1.25 in test [6]. The composite z-score was 0.892 in the test with Sam68 (KHDRBS1); 0.475 in test [7]; 1.11 in test [8]; 0.915 in test [9]; 1.15 in test [10]; -0.0446 in [11]. Besides, the composite z-score is 0.647 in test [12]; 0.507 in [13]; 0.437 in [14]; -0.0373 in the test with Lefty1; 1.08 in [16]. In test [1], the composite Z-score was -0.554 (inactive). Moreover, the z-score is -1.92 in test [15] and 1.47 (inactive) in test [17].
In the case of `COCCCNC(=O)[C@@]1(Sc2ccc(C)cc2)CC(=O)N(C2CCCCC2)[C@@H]1c1ccc(CO)cc1`, the composite z-score is -0.111 with Albumin (Bos taurus); -0.337 in test [2]; -0.12 in test [3]; 0.71 in [4]; 1.62 in test [5]; 1.21 in [6]. The composite z-score in the test with Sam68 (KHDRBS1) is -0.281; in test [7], -0.975; in test [8] it was -0.305; in test [9], 0.624; in [10], -0.454; in [11], 0.647. In addition, the composite z-score in test [12] was -1.08; in [13], -0.441; in test [14], -0.511; in the test with Lefty1, -1.63; in [16], -0.361. Besides, the composite Z-score in test [1] is -0.513 (inactive). The z-score is -0.227 in test [15] and 0.545 (inactive) in [17].
As to `COc1ccc(NC(=O)O[C@H]2[C@H](OC(=O)Nc3ccccc3)[C@H](OC(=O)Nc3ccccc3)[C@@H](OC)O[C@@H]2CO)cc1`, the composite z-score with Albumin (Bos taurus) came out at 0.693; in [2], 0.861; in test [3], 0.28; in test [4], 0.703; in [5], 2.87; in test [6] it was 0.197. For the same compound, the composite z-score in the test with Sam68 (KHDRBS1) worked out at 1.31; in test [7] it was 0.181; in test [8], 0.946; in test [9], 1.65; in [10], 1.19; in test [11], 0.709. Besides, the composite z-score in test [12] amounted to 0.284; in test [13], 1.35; in test [14] it was 1.45; in the test with Lefty1, 0.735; in test [16], 0.98. The composite Z-score in test [1] was 1.58 (inactive). For the same compound, the z-score in test [15] is 0.732; in test [17], -0.128 (inactive).
For the compound `O=C1C2C=CC(C(O)c3ccccc3)N(Nc3ccccc3F)C2C(=O)N1c1ccccc1` (stereo not given), the composite z-score with Albumin (Bos taurus) is 0.571; in [2], -0.0879; in test [3], -0.126; in [4] it was 0.811; in test [5], 0.737; in test [6], 0.34. For the same compound, the composite z-score in the test with Sam68 (KHDRBS1) was 0.246; in test [7], 0.18; in test [8] it was 0.532; in test [9], 0.513; in test [10], 0.506; in [11], 0.0669. The composite z-score in [12] is 0.168; in [13] it was -0.0118; in test [14], -0.248; in the test on Lefty1 it was 0.347; in test [16] it was 0.0842. Moreover, the composite Z-score in test [1] was -0.158 (inactive). The values for the z-score in [15] and in test [17] were 0.462 and 0.541 (inactive), respectively.
For `COC(=O)[C@@]1(Cc2ccccc2)[C@H]2c3cc(C(=O)N(C)C)n(Cc4c(CO)[nH]cc(C)c4=O)c3C[C@H]2CN1C(=O)c1ccccc1`, the composite z-score in the test with Albumin (Bos taurus) was 0.96; in test [2], 0.163; in test [3], -0.0351; in test [4], 0.777; in [5], 1.35; in test [6] it was -0.056. Besides, the composite z-score in the test on Sam68 (KHDRBS1) was 0.432; in test [7], -0.26; in test [8], 0.295; in test [9], 0.886; in [10], 0.677; in test [11] it was 0.206. Besides, the composite z-score in [12] is 0.819; in test [13], -0.0699; in test [14], -0.615; in the test on Lefty1 it was -0.016; in test [16], 1. For the same compound, the composite Z-score in [1] was 0.546 (inactive). Further, the results for the z-score in [15] and in test [17] were 0.238 and 0.379 (inactive), respectively.
